Measured values as given in PubChem BioAssay (EPA / NIEHS).
Several values for one entry are separate records, joined by “and”; a condition that tells them apart may be missing. Equal values may be shown once. Some compounds were tested as several samples or in several runs, with calls that do not always agree. Activity calls are given as the source filed them. The calls were made as follows: active = hit-call score of the fitted dose curve at least 0.9, where 1 is the maximum; inactive = score below 0.9.

Experiment: ATG_GLI_CIS: Attagene CIS-FACTORIAL HepG2 Assay for human Zinc Finger Protein GLI1 (AID 2282945)
Conditions: HepG2, Attagene cis-factorial reporter mRNA, GLI element; actives raise or lower the signal
Method: ATG_CIS is a cell-based, multiplexed-readout assay that uses HepG2, a human liver cell line, with measurements taken at 24 hours after chemical dosing in a 24-well plate.ATG_GLI_CIS is one of 52 assay component(s) measured or calculated from the ATG_CIS assay. It is designed to make measurements of mRNA induction, a form of inducible reporter, as detected with fluorescence intensity signals by Reverse transcription polymerase chain reaction (RT-PCR) and Capillary electrophoresis technology.Data from the assay component ATG_GLI_CIS was analyzed into 1 assay endpoint. This assay endpoint, ATG_GLI_CIS, was analyzed with bidirectional fitting relative to DMSO as the negative control and baseline of activity. Using a type of inducible reporter, measures of mRNA for gain or loss-of-signal activity can be used to understand the reporter gene at the transcription factor-level as they relate to the gene GLI1. Furthermore, this assay endpoint can be referred to as a primary readout, because this assay has produced multiple assay endpoints where this one serves a reporter gene function. To generalize the intended target to other relatable targets, this assay endpoint is annotated to the dna binding intended target family, where the subfamily is zinc finger.
Human liver HepG2 cells are transiently transfected with multiple reporter transcription units (MRTUs) in 6-well plates using FuGene 6 reagent (Roche; 3 ml FuGene/1 mg DNA). The MRTU constructs are regulated by a cis-regulating element (promoter). […] A major difference between the CIS and TRANS system is that in CIS activities of endogenous TFs are measured, whereas the TRANS assay evaluates changes in activities of exogenous, chimeric NR-Gal4 proteins. […] At the end of 24 hour incubation, total RNA was isolated using TriZol reagent (Invitrogen). The isolated RNA is then reverse-transcribed using oligo(dT) primer and Mo-MLV reverse transcriptase (Invitrogen) with DNAse I (Ambion) treatment for 30 min. The one-tenth of the produced cDNA was amplified by PCR using Taq DNA polymerase (Invitrogen) and two reporter sequence-specific primers. The PCR products were fluorescently labeled by primer extension with 6-arboxyfluorescein (6-FAM) 5'-labeled reporter sequence-specific primer (2 min at 95 C, 20 s at 68 C and 10 min at 72 C) and these products were digested with 5U of HpaI (New England Biolabs) for 2h at 37 C. The fragments were purified using Qiaquick PCR columns (Qiagen), analyzed on an ABI 3130xL genetic analyzer (Applied Biosystems) with peak positions identified by using a set of X-rhodamine (ROX)-labeled MapMarker1000 molecular weight standards (BioVentures). The raw capillary electrophoresis data was processed using Attagraph software (Attagene).

outcome, inactive:
C[C@]12CC[C@@H]3c4ccc(O)cc4CC[C@H]3[C@@H]1C[C@@H](O)[C@@H]2O
CCCCCCCCCCCCOC(=O)c1cc(O)c(O)c(O)c1
CC(C)(c1ccc(Oc2ccc(N)cc2)cc1)c1ccc(Oc2ccc(N)cc2)cc1
COCN(COC)c1nc(N(COC)COC)nc(N(COC)COC)n1
CCOCCOCC
Oc1cccc2c(O)cccc12
OCC1CCC(CO)CC1 (stereo not given)
Oc1c(Cl)cc(Cl)cc1Sc1cc(Cl)cc(Cl)c1O
CCCCCCCCC1CCC(=O)O1 (stereo not given)
c1cc2cccc3c4cccc5cccc(c(c1)c23)c54
CCCCCCCCCCCC[N+](C)(C)Cc1ccccc1
CC(C)c1c(C(=O)Nc2ccccc2)c(-c2ccccc2)c(-c2ccc(F)cc2)n1CC[C@@H](O)C[C@@H](O)CC(=O)O
CCOC(OCC)C(=O)c1ccccc1
COC1=CC(=O)C[C@@H](C)[C@]12Oc1c(Cl)c(OC)cc(OC)c1C2=O
CCCCCCc1ccc(N)cc1
O=CC(F)(F)C(F)(F)C(F)(F)C(F)F
C=CC(=O)OCCC(F)(F)C(F)(F)C(F)(F)C(F)(F)C(F)(F)C(F)(F)F
COc1cc([N+](=O)[O-])ccc1N
O=CC(F)(F)C(F)(F)C(F)(F)F
c1cnc2c(c1)ccc1cccnc12
NCc1cccc(CN)c1
CC(C)(C)c1ccc(CCC=O)cc1
FC(F)=C(F)C(F)(F)C(F)(F)C(F)(F)C(F)F
O=C(CCCN1CCC(O)(c2ccc(Cl)cc2)CC1)c1ccc(F)cc1
CCC(=O)C=Cc1ccc(OC)cc1
FCOC(C(F)(F)F)C(F)(F)F
C=CC(=O)OCCN(CC)CC
CC(C)(O)C(=O)c1ccccc1
C=Cc1ccc(O)c(OC)c1
O=C(CC(=O)C(F)(F)C(F)(F)C(F)(F)F)c1cccs1
O=S(=O)(O)c1ccc2cc(O)ccc2c1
c1ccc2c(c1)CCC2
O=P(O)(O)CCC(F)(F)C(F)(F)C(F)(F)C(F)(F)C(F)(F)C(F)(F)C(F)(F)C(F)(F)F
C=C(c1ccc(C(=O)O)cc1)c1cc2c(cc1C)C(C)(C)CCC2(C)C

AC50, active:
CN(C)c1ccc(C(=C2C=CC(=[N+](C)C)C=C2)c2ccccc2)cc1 1.42 µM and 1.85 µM
CCCCCCCCCCCC[N+](C)(C)Cc1ccccc1 16.7 µM
CCCCCCOC(=O)c1ccc(O)cc1 60.3 µM
C/C=C/C(=O)C1=C(C)CCCC1(C)C 69.7 µM
C=C(c1ccc(C(=O)O)cc1)c1cc2c(cc1C)C(C)(C)CCC2(C)C 28.6 µM
O=S(=O)(c1ccc(OCc2ccccc2)cc1)c1ccccc1O 51.1 µM
